Assay outcomes as filed in PubChem BioAssay.
In the library only some 4% were active in any assay of this set; here they are far more common.
DENV2 CPE rescue: inhibitors of DENV2 cytopathic effect; DENV2-infected cells, cytopathic effect rescue, plate reader; 1.7% of 350,000 active; AID 651640; CPE inhibition, % at 9.99 µM; in the data active means CPE inhibition above about 20%, passing the limit was not always enough; inconclusive means no clear call, values can overlap the other calls; tested in BHK-21 cells;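 further: 0% = median of neutral control wells and 100% = median of positive control wells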
ERAP1 inh: blocks human ERAP1 aminopeptidase activity. Q9NZ08. recombinant ERAP1, Leu-AMC fluorescence, 60 min. inhibition, % at 10.7 µM. 0.15% of 340,000 active. AID 652197;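 active means mean replicate inhibition of at least 30%, or all replicates individually reaching that 30% level; inactive means mean below 30% and not every replicate reaching it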;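 further: 0% = neutral control wells and 100% = L-leucinethiol positive control wells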
Target sequence (Q9NZ08 whole entry, looked up): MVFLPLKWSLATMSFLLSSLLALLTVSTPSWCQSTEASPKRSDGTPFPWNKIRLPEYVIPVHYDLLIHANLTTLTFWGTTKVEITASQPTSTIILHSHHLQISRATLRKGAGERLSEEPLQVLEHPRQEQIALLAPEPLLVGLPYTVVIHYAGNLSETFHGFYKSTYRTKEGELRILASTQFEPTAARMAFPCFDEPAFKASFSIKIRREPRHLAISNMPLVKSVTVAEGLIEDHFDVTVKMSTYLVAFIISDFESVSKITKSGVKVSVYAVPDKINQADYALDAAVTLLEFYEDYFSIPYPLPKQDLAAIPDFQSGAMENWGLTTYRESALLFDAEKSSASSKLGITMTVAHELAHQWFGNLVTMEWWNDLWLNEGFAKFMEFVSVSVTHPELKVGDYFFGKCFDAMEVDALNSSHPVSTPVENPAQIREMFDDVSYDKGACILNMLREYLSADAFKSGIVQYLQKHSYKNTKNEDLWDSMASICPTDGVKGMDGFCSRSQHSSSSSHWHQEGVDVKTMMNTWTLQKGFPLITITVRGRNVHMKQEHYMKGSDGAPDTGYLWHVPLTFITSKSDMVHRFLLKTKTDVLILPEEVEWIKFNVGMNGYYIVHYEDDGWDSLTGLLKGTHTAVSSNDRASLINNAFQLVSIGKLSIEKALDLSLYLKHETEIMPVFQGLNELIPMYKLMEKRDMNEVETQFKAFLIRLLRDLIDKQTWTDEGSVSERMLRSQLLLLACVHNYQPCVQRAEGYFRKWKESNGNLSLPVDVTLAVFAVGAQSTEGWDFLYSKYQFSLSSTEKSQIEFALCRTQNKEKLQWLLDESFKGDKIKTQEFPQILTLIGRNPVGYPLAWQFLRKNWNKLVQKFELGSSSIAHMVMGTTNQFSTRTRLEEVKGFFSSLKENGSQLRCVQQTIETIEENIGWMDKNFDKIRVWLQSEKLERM
FGF22 binding: binders of recombinant human FGF22 by thermal shift; SYPRO orange fluorescence; percent of sucrose octasulfate shift, DMSO zero; activity (Tm shift, normalised), % at 9.99 µM; 1.5% of 340,000 active; AID 651658;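 active means mean Tm shift, scaled 0 neutral to 100 positive control, at about 1.3% or above, every replicate too, limit read from the data; inconclusive means no clear call, values can overlap the other calls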
RAD52 inh: RAD52 (human) annealing inhibition. P43351. recombinant RAD52 DNA annealing, FRET fluorescence. inhibition, % at 18.7 µM. 0.46% of 360,000 active. AID 651710;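 active means every replicate showing at least 50% inhibition; inconclusive means mean inhibition at least 50% but not in every replicate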
MLL AF4-AF9 inh: MLL-AF4/AF9 protein interaction inhibition | AID 651704 | AlphaScreen, biotin-AF4 peptide binding to FLAG-AF9 | 0.47% of 350,000 active | inhibition, % at 10 µM | P42568;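 active means every replicate reaching a set inhibition limit, whatever the replicate mean, cut at about 25% in these data; inconclusive means mean inhibition reaches that limit but some replicates miss it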;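 further: 0% = plate neutral control median and 100% = total signal loss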
* marks the source's active call; other numbers are inactive results; ? = inconclusive; nt = no result given; ! = not confirmed by another sample.

SMILES | DENV2 CPE rescue | ERAP1 inh | FGF22 binding | RAD52 inh | MLL AF4-AF9 inh
N#C/C(=C\c1ccc2c(c1)OCCO2)C(=O)NC1CCCCC1 | 62.2* | 0.8 | 0.1 | -0.3 | -1.6
CC(=O)N(C)C[C@@H]1Oc2ncc(C#Cc3ccncc3)cc2C(=O)N([C@@H](C)CO)C[C@H]1C | -3.7 | 1.7 | 0.1 | -7.7 | -10.3
O=C1C(NS(=O)(=O)c2cccs2)=C(N2CCN(Cc3ccccc3)CC2)C(=O)c2ccccc21 | 2.7 | nt | -0.1 | -3.3 | 53.8*
CC[C@H](C)[C@@H](C(=O)NCCCCCCCCCCC(=O)N1CCNCC1)n1cc(CCCCN=C(N)N)nn1 | ? | -3.8 | -0.1 | 34.6 | 14.9
COc1ccc(C(=O)NN2C(=S)N(c3ccc(OC)cc3)C(=O)C2CC(N)=O)cc1 (stereo not given) | 8.8 | 1.9 | 0.3 | -14.2 | nt
O=C(NCCOc1ccccc1)C1CCN(C(=O)Nc2ccccc2)CC1 | -2.7 | -1.1 | 0.5 | -15.6 | 1.2
C=CCOC(=O)C(=O)/C=C/c1ccc2c(c1)Cc1ccccc1-2 | 37.0*! | -1.5 | 0.1 | -88.2 | 1.4
CN(C)CCCNC(=O)[C@H]1[C@H](CO)[C@H]2Cn3c(ccc(-c4ccncc4)c3=O)[C@@H]1N2C(=O)CC1CC1 | nt | -1.8 | -0.1 | -6.7 | -4.1
C[C@@H]1CCCCO[C@@H](CN(C)Cc2ccc(Cl)c(Cl)c2)[C@H](C)CN([C@H](C)CO)C(=O)c2cc(NC(=O)Nc3ccc4c(c3)OCO4)ccc2O1 | 2.7 | -7.3 | 0.8 | 5.9 | 3.8
C[C@@H]1CN([C@H](C)CO)C(=O)c2cccc(NS(C)(=O)=O)c2O[C@@H]1CN(C)S(=O)(=O)c1ccccc1 | 2.7 | -0.4 | -0.1 | -20.3 | -5.2
COc1ccccc1CN1[C@H](CO)[C@H]2c3ccccc3N(C(=O)C3CCCCC3)C[C@H]21 | -2.0 | -4.4 | -0.6 | 7.9 | 3.6
CCOC(=O)c1cnn(-c2ncnc3c2cnn3C)c1N | -4.5 | -4.9 | 0.2 | -4.2 | -2.7
C[C@@H]1CCCCO[C@@H](CN(C)C(=O)c2ccncc2)[C@@H](C)CN([C@H](C)CO)C(=O)c2cc(NC(=O)NC3CCCCC3)ccc2O1 | 26.5* | nt | -0.1 | nt | nt
C[C@@H]1CN([C@@H](C)CO)C(=O)Cc2cc(NC(=O)Nc3ccc4c(c3)OCO4)ccc2O[C@H]1CN(C)Cc1ccc(Cl)c(Cl)c1 | 0.9 | 0.1 | 0.6 | 6.0 | 3.3
O=C(NCc1cccnc1)C(=O)NCC(c1ccco1)N1CCOCC1 (stereo not given) | -2.9 | -3.0 | -0.1 | 13.6 | 3.3
Cc1noc(C)c1S(=O)(=O)N(C)C[C@H]1Oc2ccc(NC(=O)CCN3CCOCC3)cc2CC(=O)N([C@H](C)CO)C[C@@H]1C | -2.9 | 0.0 | nt | -8.2 | 0.5
CC(C)C(=O)Nc1ccc2c(c1)C(=O)N(C)[C@H]1CC[C@H](CC(=O)Nc3ccccc3F)O[C@@H]1CO2 | 77.9* | 2.0 | 0.0 | 15.9 | 0.1
CC(=O)Nc1ccc(OCC(O)CNC(C)C)cc1 (stereo not given) | 12.2 | -0.4 | -0.1 | -14.3 | -4.7
C[C@H]1CN([C@@H](C)CO)C(=O)Cc2cc(NC(=O)Nc3ccc(F)cc3)ccc2O[C@@H]1CN(C)Cc1ccc2c(c1)OCO2 | -2.8 | 1.4 | -0.1 | 7.4 | -0.5
C#Cc1cccc(C(=O)N(Cc2cccnc2)CC2CCCN(C3CCCCC3)C2)c1 (stereo not given) | -6.9 | 3.1 | 42.9* | -24.5 | -1.7
CCOC(=O)Cc1csc(NC(=O)COc2ccc(C)cc2)n1 | -3.9 | 6.4 | 43.2* | -7.9 | -10.2
CN(C)Cc1ccc(CNC(=O)c2ccc(Cl)c(S(=O)(=O)NC3CC3)c2)cc1 | 1.0 | 0.2 | -0.1 | -0.7 | 0.2
CCOc1ccc(C(=O)Nc2ccc(CN3CCOCC3)cc2)cc1Br | 37.1* | -2.9 | -0.3 | -3.6 | 4.6
O=C(CCc1nnc(CCCc2ccccc2)o1)NCCN1CCOC1=O | -2.9 | 0.8 | 42.9* | -27.5 | -2.5
CCNc1nc(C(=O)O)nc(N2CCOCC2)n1 | 4.6 | -2.5 | 43.1* | -20.9 | -0.7
COc1ccc(S(=O)(=O)Nc2ccc3c(c2)C(=O)N([C@@H](C)CO)C[C@@H](C)[C@H](CN(C)C(=O)Nc2ccc(F)cc2)O3)cc1 | 2.0 | -0.4 | 0.1 | -18.9 | 0.7
O=C(Nc1cccc(C(F)(F)F)c1)c1csc(COCCO)n1 | 24.3* | 5.2 | 0.9 | -11.8 | -8.6
